Source: PubChem BioAssay (NCATS)
Results filed as inconclusive are left out. Active and inactive are the calls of the source. The call rests on the fitted dose curve; in most records, active means well fitted curve in the direction sought with a large enough effect; inconclusive means small, poorly fitted or top-dose-only effect, or another doubt; inactive means no such curve, though single readings can be large; an effect the other way counts as inactive or inconclusive.

Legend:
[1] = test system: CP217; experiment: qHTS profiling for inhibitors of Plasmodium falciparum proliferation (AID 504749); further: nearly all actives have a fitted effect of over 60% in size; further: potency means the concentration at half of the fitted maximal effect; details: P. falciparum in erythrocytes, SYBR Green DNA, 72 h; series mostly up to 28.7 µM
Summary of the method: (§1)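 SYBR Green fluorescence of parasite DNA, read after lysis and overnight dark incubation, measured growth over 72 h in erythrocyte culture at 0.3% parasitemia and 2.5% hematocrit. Data normalised to DMSO and 0.29 uM artemisinin, with plate-drift correction.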

[2] = test system: P93_24; experiment: as above; details: P. falciparum in erythrocytes, SYBR Green DNA, 72 h; series mostly up to 28.7 µM
Summary of the method: as §1

[3] = test system: TAB165; experiment: as above; details: P. falciparum in erythrocytes, SYBR Green DNA, 72 h; series mostly up to 28.7 µM
Summary of the method: as §1

[4] = biological target: Cytochrome P450 3A4 (Homo sapiens) (UniProt P08684); experiment: qHTS Assay for Inhibitors and Substrates of Cytochrome P450 3A4 (AID 884); further: nearly all actives have a fitted effect of over 50% in size
Cytochrome P450 3A4 (Homo sapiens), sequence (P08684 whole entry, looked up): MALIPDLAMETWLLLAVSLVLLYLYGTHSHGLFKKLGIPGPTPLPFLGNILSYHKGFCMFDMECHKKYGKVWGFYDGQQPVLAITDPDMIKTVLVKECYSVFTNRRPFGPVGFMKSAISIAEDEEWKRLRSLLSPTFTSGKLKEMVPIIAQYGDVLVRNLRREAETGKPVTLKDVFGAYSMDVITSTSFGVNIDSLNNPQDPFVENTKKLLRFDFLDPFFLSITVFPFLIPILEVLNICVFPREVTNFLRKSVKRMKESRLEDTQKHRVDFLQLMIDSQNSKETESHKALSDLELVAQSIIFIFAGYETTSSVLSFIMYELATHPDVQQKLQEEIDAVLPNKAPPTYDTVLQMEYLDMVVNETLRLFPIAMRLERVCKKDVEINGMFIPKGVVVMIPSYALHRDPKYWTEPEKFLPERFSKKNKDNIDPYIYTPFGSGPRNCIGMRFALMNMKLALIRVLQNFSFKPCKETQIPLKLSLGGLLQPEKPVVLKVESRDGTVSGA
Summary of the method: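 Luminescent readout of luciferin produced by CYP3A4 (20 nM) dealkylation of Luciferin-PPXE, 25 uM (its KM). NADPH-driven reaction ran 60 min at RT after 10 min compound preincubation; data scaled to 57 uM ketoconazole as 100% inhibition.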

[5] = Confirmation and Secondary Assay for Modulators of Hemoglobin Beta Chain Splicing at IVS2 654 locus (AID 910);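 further: HeLa cells stably carrying EGFP split by mutant beta-globin IVS2-654 intron; per-well total GFP intensity by laser scanning cytometry after 2-day treatment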
Summary of the method: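 Readout: per-well total peak green fluorescence (488 nm ex, 500–520 nm em) from objects 5–250 µm, reflecting correct splicing of an EGFP-654 reporter. Compounds were applied for 2 days at 37 °C to overnight-plated HeLa EGFP-654 cells; controls were DMSO and 500 nM IVS2-654 PNA.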

[6] = Confirmation and Secondary Assay for Modulators of Hemoglobin Beta Chain Splicing at IVS2 705 locus (AID 930);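 further: HeLa cells stably expressing the EGFP-705 splicing reporter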
Summary of the method: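 Restored EGFP fluorescence after 2-day compound exposure reports splicing correction in IVS2-705 EGFP reporter HeLa cells; positive control was 500 nM splice-blocking PNA oligo. Signal measured as well total peak GFP intensity (488 nm excitation).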

[7] = test system: C2A; experiment: qHTS profiling for inhibitors of Plasmodium falciparum proliferation (AID 504749); further: nearly all actives have a fitted effect of over 60% in size; further: potency means the concentration at half of the fitted maximal effect; details: P. falciparum in erythrocytes, SYBR Green DNA, 72 h; series mostly up to 28.7 µM
Summary of the method: as §1

[8] = test system: CP191; experiment: as above; details: P. falciparum in erythrocytes, SYBR Green DNA, 72 h; series mostly up to 28.7 µM
Summary of the method: as §1

[9] = test system: TAB113; experiment: as above; details: P. falciparum in erythrocytes, SYBR Green DNA, 72 h; series mostly up to 28.7 µM
Summary of the method: as §1

[10] = test system: ATS95; experiment: as above; details: P. falciparum in erythrocytes, SYBR Green DNA, 72 h; series mostly up to 28.7 µM
Summary of the method: as §1

[11] = test system: CP247; experiment: as above; details: P. falciparum in erythrocytes, SYBR Green DNA, 72 h; series mostly up to 28.7 µM
Summary of the method: as §1

[12] = test system: CP250; experiment: as above; details: P. falciparum in erythrocytes, SYBR Green DNA, 72 h; series mostly up to 28.7 µM
Summary of the method: as §1

[13] = test system: CP252; experiment: as above; details: P. falciparum in erythrocytes, SYBR Green DNA, 72 h; series mostly up to 28.7 µM
Summary of the method: as §1

[14] = test system: P94_40; experiment: as above; details: P. falciparum in erythrocytes, SYBR Green DNA, 72 h; series mostly up to 28.7 µM
Summary of the method: as §1

Measured: Potency

COC(=O)C1[C@@H](OC)C(OC(=O)COc2ccc(OC)cc2)C[C@@H]2CN3CCc4c([nH]c5cc(OC)ccc45)[C@H]3C[C@H]12 (stereo partly drawn)
active: [1] 11.2 µM | [2] 10 µM | [3] 12.6 µM

CCC1OC(=O)C[C@H](O)C(C)[C@@H](O[C@@H]2OC(C)C(O)C(N(C)C)C2O)C(CCN2CC(C)CC(C)C2)CC(C)C(=O)/C=C/C(C)=C\[C@@H]1COC1OC(C)C(O)C(OC)C1OC (stereo partly drawn)
inactive: [4] | [5] | [6]
active: [7] 10 µM | [8] 6.31 µM

CC1=C(/C=C/C(C)=C\C=C\C(C)=C\C=C\C=C(C)\C=C\C=C(C)\C=C\C2=C(C)C[C@@H](O)CC2(C)C)C(C)(C)C[C@H](O)C1
active: [2] 12.6 µM | [3] 11.2 µM
inactive: [8] | [9]

Cc1cnc(NC(=O)C2C(=O)c3ccccc3S(=O)(=O)N2C)s1 (stereo not drawn)
not listed: [3] | [4] | [5] | [6]
inactive: all other assays above

C[C@@H]1CC2[C@@H]3C[C@H](F)C4=CC(=O)C(Cl)=C[C@]4(C)[C@@]3(F)[C@H](O)C[C@]2(C)[C@@]1(O)C(=O)CO (stereo partly drawn)
inactive: [1] | [12]

C=C1CC2C3C=C(C)C4=CC(=O)CCC4(C)C3CCC2(C)[C@@]1(OC(C)=O)C(C)=O (stereo partly drawn)
inactive: [7] | [11] | [12] | [13]

O=C(NC(CO)C(O)c1ccc([N+](=O)[O-])cc1)C(Cl)Cl (stereo not drawn)
inactive: [5] | [6] | [10]

CCCCC(=O)OC1CCC2C3CCc4cc(O)ccc4C3CC[C@]12C (stereo partly drawn)
inactive: [5] | [6] | [7] | [1] | [12] | [13]

Nc1nc(Cl)nc2c1ncn2[C@@H]1O[C@H](CO)[C@H](O)C1F (stereo partly drawn)
not listed: [4] | [5] | [6]
inactive: all other assays above

Cc1cncc(C(=O)O)[n+]1[O-]
inactive: [10] | [14] | [9]

C=C1N[C@]2(C(=O)COC(C)=O)[C@@H](C[C@H]3[C@@H]4CCC5=CC(=O)C=C[C@]5(C)[C@H]4[C@@H](O)C[C@@]32C)O1
inactive: [11] | [13]

CCC(=O)OC1C(N(C)C)CC(C)O[C@H]1O[C@H]1[C@H](C)[C@@H](O[C@H]2CC(OC)[C@@H](O)C(C)O2)[C@H](C)C(=O)O[C@@H](CC)[C@](C)(O)[C@@H](O)[C@H](C)C(=O)[C@@H](C)C[C@]1(C)O (stereo partly drawn)
inactive: [10] | [9]

C=C1CC[C@H](O)C/C1=C/C=C1\CCC[C@]2(C)[C@@H]([C@H](C)CCCC(C)(C)O)CC[C@@H]12
active: [11] 8.91 µM | [3] 12.6 µM

C=CCN1CC(C(=O)N(CCCN(C)C)C(=O)NCC)CC2c3cccc4[nH]cc(c34)CC21 (stereo not drawn)
inactive: [12]

O=C(O)C[CH2][Ge](=[O])[O][Ge](=[O])[CH2]CC(=O)O
not listed: [4] | [5] | [6]
inactive: all other assays above

CCN(CC)CCOCCOC(=O)C(CC)(CC)c1ccccc1 (tested in a mixture with another compound)
inactive: [10] | [11]
active: [8] 10 µM

C=C1CC[C@H](O)C/C1=C/C=C1\CCC[C@]2(C)[C@@H]([C@H](C)CC[C@@H](O)C(C)(C)O)CC[C@@H]12
active: [3] 14.1 µM

CC1=C[C@@H](O)CC(C)(C)[C@@H]1/C=C/C(C)=C/C=C/C(C)=C/C=C/C=C(C)/C=C/C=C(C)/C=C/C1=C(C)C[C@H](O)CC1(C)C
inactive: [8] | [12] | [13]

Oc1cc2cc(CCN3CCN(c4nsc5ccccc45)CC3)c(Cl)cc2[nH]1
inactive: [10] | [7] | [1] | [13] | [14] | [9]
active: [11] 10 µM
